Compound activity from PubChem BioAssay.
In the library only some 5.4% were active in any assay of this set; here they are far more common.
APOBEC3G inh: APOBEC3G DNA deaminase inhibitors, primary screen, biochemical, fluorescence, single-stranded DNA substrate, uHTS; DNA dC->dU-editing enzyme APOBEC-3G (Homo sapiens), Q9HC16; inhibition, % at 20 µM; recombinant A3G, ssDNA deamination FAM/TAMRA fluorescence; 0.28% of 330,000 active;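 active = inhibition of at least 40% at 20 µM, with no more than 30% in the related APOBEC3A deaminase screen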
PHOSPHO1 inh: PubChem AID 1565; 1.1% of 290,000 active; recombinant PHOSPHO1, absorbance phosphatase assay; Phosphoethanolamine/phosphocholine phosphatase (Homo sapiens), Q8TCT1; inhibition, % at 13.3 µM; in the data active = inhibition above about 60%
Target sequence (Q8TCT1 whole entry, looked up): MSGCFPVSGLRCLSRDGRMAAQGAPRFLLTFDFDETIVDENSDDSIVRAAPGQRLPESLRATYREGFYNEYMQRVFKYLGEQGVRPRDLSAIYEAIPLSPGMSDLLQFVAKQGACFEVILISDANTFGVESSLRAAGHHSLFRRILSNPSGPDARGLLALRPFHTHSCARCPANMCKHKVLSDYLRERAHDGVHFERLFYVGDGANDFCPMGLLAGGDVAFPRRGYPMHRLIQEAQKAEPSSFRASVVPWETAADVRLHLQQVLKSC
ALR H2O2 inh: inhibitors of human ALR sulfhydryl oxidase, primary screen, biochemical, H2O2 detection, HRP-luminol luminescence, single point | FAD-linked sulfhydryl oxidase ALR (Homo sapiens), P55789 | purified ALR, DTT oxidation | inhibition, % (concentration not given with the values) | 3.8% of 290,000 active;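 active = mean replicate inhibition above about 79%, with every replicate also reaching it, limit read from the data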
rCAG binder: binders of r(CAG) RNA repeats, primary screen, biochemical, fluorescence | r(CAG) RNA repeat, TO-PRO-1 dye displacement fluorescence | 1.3% of 370,000 active | AID 651821, 2012 | inhibition, % at 3 µM;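 active = inhibition above the plate cutoff, the mean of all test compounds on that plate plus 3 SD, cut at about 35% in these data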;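 also: higher means more dye released from RNA so lower well fluorescence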
aDG glyco act: activators of alpha-DG glycosylation, primary screen, uHTS, Pro5-aDG cells, AlphaScreen | alpha-DG glycosylation AlphaScreen (IIH6); 0% Pro5, 100% B10-LARGE cell signal | activation, % at 10 µM | 0.22% of 360,000 active | AID 624168, 2012;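 active = activation of at least 8% versus controls, or a plate z-score of at least 8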;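 also: Pro5 are CHO cells carrying HIG-tagged alpha-DG that lacks glycosylation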
APOBEC3A inh: APOBEC3A ssDNA deaminase inhibitors, primary screen, selectivity assay for APOBEC3G inhibitor project, biochemical, FAM/TAMRA oligo cleavage fluorescence. AID 493011, 2011. inhibition, % at 20 µM. 0.41% of 330,000 active. recombinant A3A, FAM/TAMRA ssDNA deamination fluorescence. DNA dC->dU-editing enzyme APOBEC-3A (Homo sapiens), P31941;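 active = at least 40% inhibition at 20 µM here, with at most 30% in a related deaminase screen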
Target sequence (P31941 whole entry, looked up): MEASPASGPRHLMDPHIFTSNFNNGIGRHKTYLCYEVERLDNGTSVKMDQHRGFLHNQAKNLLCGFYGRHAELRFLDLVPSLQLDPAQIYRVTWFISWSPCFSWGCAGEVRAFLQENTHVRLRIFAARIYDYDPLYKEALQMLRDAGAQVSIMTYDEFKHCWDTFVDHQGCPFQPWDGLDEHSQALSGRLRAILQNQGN
aDG glyco conf: alpha-DG glycosylation enhancers, retest, confirmation, single concentration, Pro5-aDG cells | shares compounds with aDG glyco act | IIH6 AlphaLISA; scaled to LARGE-overexpressing B10 cells as 100% | activation, % at 10 µM (by protocol) | 17% of 600 active | AID 651671, 2012;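 active = activation of at least 7% in one or more replicates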;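 also: cells exposed to compound for two days before detection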
Numbers stand for hits; . = inactive; / = no result shown.

SMILES	APOBEC3G inh	PHOSPHO1 inh	ALR H2O2 inh	rCAG binder	aDG glyco act	APOBEC3A inh	aDG glyco conf
O=C1CC(c2ccccc2)n2nc(NC(=O)C3CCCO3)nc2N1 (configuration not stated)	.	.	.	.	3.1	.	.
CCC(c1nnnn1Cc1cccs1)N1CCN(c2nc3ccccc3s2)CC1 (configuration not stated)	.	.	.	.	11.7	.	3.4
CCCCN(C)C(=O)C1CCN(S(=O)(=O)c2ccc3[nH]c(=O)oc3c2)CC1	/	/	/	.	/	/	/
O=C(CN1C2=NCCCN2c2ccccc21)c1ccc([N+](=O)[O-])cc1	.	.	.	.	7.5	.	.
O=C1C2CCC(C2)C1CN1CCOCC1 (configuration not stated)	/	/	/	.	12.6	/	.
O=C(NC(c1ccc(Cl)cc1)c1cnccn1)C1CCN(CCCOc2ccccc2)CC1 (configuration not stated)	/	/	/	.	.	/	/
COc1ccc(Cl)cc1NC(=S)NCCc1ccc(F)cc1	.	.	.	/	.	.	/
O=C(N[C@H]1CC[C@@H]2SC[C@@H](C(=O)O)N2C1=O)OCC1c2ccccc2-c2ccccc21	/	/	/	.	/	/	/
CCOC(=O)c1cc(-c2ccc(F)cc2)n(CCC(=O)NC2CCN(Cc3ccccc3)CC2)c1C	.	.	.	.	8.4	.	3.5
O=C(NCCCN1CCOCC1)c1ccccc1N1C(=O)[C@@H]2Cc3c([nH]c4ccccc34)C(c3ccc(F)cc3)N2C1=O (some centres not stated)	.	.	.	.	.	.	/
CCc1ccc(S(=O)(=O)NCc2ccc(C(=O)NCCN(Cc3ccccc3)C(C)C)cc2)cc1	/	/	/	.	4.5	/	.
O=C(Nc1ccc(-c2csc(-c3ccccc3)n2)cc1)c1ccccc1Cl	.	.	.	.	.	.	/
O=c1ccc(=O)n(-c2ccccc2)[nH]1	.	.	.	.	.	.	/
COC(=O)[C@]12C[C@H](CC(=O)N3CCSCC3)C(=O)N(Cc3cccc4ccccc34)C1=C[C@H](C(C)(C)C)O[C@@H]2C	/	/	/	.	/	/	/
Cc1csc(NC(=O)C2CCCN(S(=O)(=O)c3ccc4c(c3)oc(=O)n4C)C2)n1 (configuration not stated)	.	.	.	.	9.1	.	.
S=C(NCCC1=CCCCC1)Nc1ccc(Cl)cc1	.	.	.	.	5.9	.	.
Cc1cc(=O)oc(C)c1C(=O)NCCNC(=O)c1c(C)cc(=O)oc1C	.	.	.	.	.	.	/
CCn1c(C)nc2cc(S(=O)(=O)C(F)(F)C(F)C(F)(F)F)ccc21 (configuration not stated)	.	.	.	/	4.4	.	.
N#CC(c1nc2ccccc2nc1N1CCOCC1)S(=O)(=O)c1ccccc1 (configuration not stated)	.	.	/	.	.	.	/
CCOC(=O)c1ccc(NC(=O)COc2ccccc2CNCCc2ccccc2)cc1	.	.	.	.	5.8	.	.
COC(=O)C1CCN(C(=O)COC(=O)c2cc(-c3ccccc3)nc3ccc(OC)cc23)CC1	.	/	.	/	6.7	.	.
CC1(C(=O)NS(=O)(=O)c2cccc(F)c2)CCN1C(=O)Cc1ccccc1 (configuration not stated)	/	/	/	.	.	/	/
CC(COc1ccc(CC#N)cc1)CN1CCC(C(O)(c2ccccc2)c2ccccc2)CC1 (configuration not stated)	/	/	/	.	/	/	/
CC(C)C[C@H]1COc2cc(Br)ccc2S(=O)(=O)N1Cc1cn(CCC2OCCCO2)nn1	/	/	/	.	/	/	/
Cc1cc(Oc2cccc3c2S(=O)(=O)N([C@H](C)c2ccccc2)C[C@@H](COCc2ccccc2)O3)cc(C)c1C	/	/	/	.	/	/	/
SMILES	APOBEC3G inh	PHOSPHO1 inh	ALR H2O2 inh	rCAG binder	aDG glyco act	APOBEC3A inh	aDG glyco conf
COC(=O)C1=NN(C(C)(C)CC(C)=O)C2C(=O)N(C3CCCCC3)C(=O)C12 (configuration not stated)	.	.	/	.	3.1	.	.
COC(=O)c1cc2c(c3c4ccccc4n(S(=O)(=O)c4ccc(C)cc4)c13)C(=O)N(C)C2	/	/	/	.	/	/	/
COc1ccc(OC)c(NC(=O)N[C@@H](Cc2ccccc2)C(=O)O)c1	.	.	.	.	5.9	.	.
Cc1cccc(C(=O)Nc2scc(-c3ccc(Br)cc3)c2C(=O)O)c1	.	/	.	.	.	.	/
Cc1ccc(OCCn2c(Br)nc3c2c(=O)n(C)c(=O)n3C)cc1	.	.	.	.	.	.	/
CCCC[n+]1ccn(C2=C([O-])c3ccccc3C(=O)/C2=N\S(=O)(=O)c2ccc(Br)cc2)c1	.	.	.	.	10.7	.	13.4
CCc1ccc(OCCCCN(C)Cc2ccccc2)cc1	.	.	.	.	1.8	.	.
Cc1ccc(C(=O)N/N=C/c2cccnc2)cc1Cl	/	/	/	.	.	/	/
NNc1nnc2c3cc(F)ccc3n(Cc3ccccc3)c2n1	.	.	/	.	5.1	.	.
CCN(CC)c1ccc2cc(C#N)c(=O)oc2c1	.	.	.	.	.	.	/
O=C(COC(=O)CN1C(=O)C2CCCCC2C1=O)Nc1c(Cl)cccc1Cl (configuration not stated)	.	/	.	.	4.4	.	.
COc1cc(C2Nc3ccccc3NC3=C2C(=O)CC(C)(C)C3)cc(OC)c1OC(C)=O (configuration not stated)	.	.	.	.	.	.	/
CCOc1ccccc1CSc1nc2ccccc2[nH]1	.	.	.	.	.	.	/
N=c1c2c(ncn1CCCO)Oc1c(ccc3ccccc13)C2c1ccccc1 (configuration not stated)	.	.	.	.	3.1	.	4.7
CCn1c2c(c(=N)c3ccccc31)CCC2	.	.	.	.	3.4	.	.
O=C(NNC(=O)C1CC(=O)N(c2ccc3c(c2)OCCO3)C1)c1ccc(F)cc1 (configuration not stated)	.	/	.	.	3.3	.	.
Cc1cccc2c(=O)n(C(=O)c3ccccc3)c(N)nc12	/	/	/	.	.	/	/
OC(c1ccccc1)(c1ccccc1)C1CCN(CCCNc2ccccc2Br)CC1	/	/	/	.	/	/	/
Cc1cccc(NC(=O)c2ccc([N+](=O)[O-])s2)c1C	.	.	.	.	10.1	.	.
